Data published in PubChem BioAssay AID1053122 (Broad Institute, 2014).
Potency and affinity values are given separately. Activity calls are given as the source filed them.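 How the source made its calls: active means CTGF level falls with dose and the fitted half-maximal dose is at most twice the top valid dose; inconclusive means flat fit with 30 to 70% drop, or a poor fit; inactive means the rest.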

Assay: CTGF mRNA reduction in DLD1 cells – cell-based, DLD1 colon cancer, RT-qPCR, cherry-pick, dose response (AID 1053122)
Settings: DLD1 CTGF mRNA (YAP1 pathway), 24 h; series mostly up to 26 µM

outcome, inactive:
C[C@@H]1CN([C@H](C)CO)C(=O)c2ccccc2-c2ccccc2CO[C@@H]1CN(C)Cc1ccccc1C(F)(F)F
C[C@H]1CC=CC[C@@H](c2ccc(F)cc2)NC(=O)[C@H](Cc2ccccc2)N(C)C(=O)c2ccccc2O1 (mixture of isomers)
CN1CCN(C(=O)C[C@@H]2CC[C@H]3[C@@H](COc4ccc(NC(=O)C5CCOCC5)cc4C(=O)N3C)O2)CC1
N#Cc1cccc(-c2ccc3c(c2)[C@@H]2[C@@H](CCN2S(=O)(=O)c2ccc(F)cc2)[C@H](CO)N3)c1
O=C(CC1CC1)N1CC(=O)N2[C@H](CO)[C@@H](c3ccc(C#Cc4cccc(F)c4)cc3)[C@H]2C1
COc1ccccc1S(=O)(=O)N1CC[C@@H]2[C@H]1c1cc(-c3cccc(C#N)c3)ccc1N(C)[C@H]2CO
C[C@@H]1CN([C@H](C)CO)S(=O)(=O)c2ccc(C#Cc3ccccc3F)cc2O[C@@H]1CN(C)C(=O)Cc1cccnc1
CO[C@H]1CN(C)C(=O)c2cc(NC(=O)Nc3ccccc3F)ccc2OC[C@H](C)N(CCC(F)(F)F)C[C@@H]1C
CC(C)(C)S(=O)N1Cc2cc(C(=O)NCc3ccc4c(c3)OCO4)nc(-c3cccc(-c4cccc(F)c4)c3)c2[C@@H]1CCO (stereo not given in full)
C[C@@H]1CN([C@@H](C)CO)C(=O)c2ccccc2-c2ccccc2CO[C@@H]1CN(C)S(=O)(=O)c1cn(C)cn1
CCC(=O)N1Cc2cc(C(=O)NCc3cccc(F)c3)nc(-c3cccc(C4=CCCC4)c3)c2[C@H]1CCO
CC(C)(C)[S@](=O)N1Cc2cc(C(=O)NCCc3ccncc3)nc(-c3cccc(-c4cccc(C#N)c4)c3)c2[C@@H]1CCO
C[C@@H]1CN([C@@H](C)CO)C(=O)Cc2cc(NC(=O)C3CCCCC3)ccc2O[C@@H]1CN(C)Cc1ccc(Cl)c(Cl)c1
Cc1ccc(S(=O)(=O)N[C@H]2C=C[C@H](CC(=O)NCc3ccc(Cl)c(Cl)c3)O[C@H]2CO)cc1
COCC(=O)N1CC[C@@H]2[C@H](CO)Nc3ccc(C#Cc4ccc(F)cc4)cc3[C@@H]21
COc1ccc2c3c([nH]c2c1)[C@H](CO)NCC31CCN(C(=O)Cc2cccnc2)CC1
O=C(Nc1ccccc1)[C@@H]1[C@@H](CO)[C@@H]2Cn3c(cccc3=O)[C@H]1N2C(=O)c1ccc(F)cc1
Cc1ccc(S(=O)(=O)Nc2ccc3c(c2)CC(=O)N([C@H](C)CO)C[C@@H](C)[C@@H](CN(C)S(=O)(=O)c2ccccc2)O3)cc1
C[C@@H]1CN([C@@H](C)CO)C(=O)CCCn2nncc2CO[C@@H]1CN(C)C(=O)c1cc(-c2ccccc2)on1
C/C=C/c1cccc(-c2nc(C(=O)Nc3nccs3)cc3c2[C@@H](CCO)N(C(=O)NC(C)C)C3)c1
CS(=O)(=O)N1CC(=O)N2[C@H](C1)[C@@H](c1ccc(C#Cc3ccc(F)cc3)cc1)[C@@H]2CO
COc1ccc2c3c(n(C)c2c1)[C@H](CO)N(S(C)(=O)=O)CC31CCN(C(=O)Nc2cccc(F)c2)CC1
COc1ccc([C@H]2C/C=C\C[C@@H](c3ccc4c(c3)OCO4)NC(=O)[C@@H](c3ccccc3)CC(=O)N2)c(OC)c1
C[C@@H]1CN([C@H](C)CO)C(=O)CCCn2nncc2CO[C@@H]1CN(C)Cc1cccc(C(F)(F)F)c1
O=S(=O)(Cc1ccccc1)N1CC2(C1)[C@H](c1ccccc1)[C@H](CO)N2CC1CCCC1
COc1ccc(CN(C)C[C@H]2Oc3ccc(NC(=O)Nc4ccc5c(c4)OCO5)cc3CC(=O)N([C@@H](C)CO)C[C@H]2C)cc1
COc1cccc(-c2ccc([C@@H]3[C@@H](C#N)N(C(=O)Cc4ccncc4)[C@@H]3CO)cc2)c1
C[C@H]1CN([C@@H](C)CO)C(=O)c2cccc(NC(=O)c3ccc(-c4nccs4)cc3)c2O[C@@H]1CN(C)C(=O)Nc1ccc(C(F)(F)F)cc1
CO[C@@H]1CN(C)C(=O)c2cc(NS(=O)(=O)c3ccccc3C)ccc2OC[C@@H](C)N(S(=O)(=O)c2ccccc2)C[C@H]1C
COc1cccc(C#Cc2ccc3c(c2)O[C@@H](CN(C)C(=O)CN2CCOCC2)[C@@H](C)CN([C@@H](C)CO)S3(=O)=O)c1
